This passage reports Potency results from PubChem BioAssay (NCATS).

Results filed as inconclusive are left out. Where a call stands in place of a potency, no number is given. Active and inactive are the calls of the source. Calls come from the whole dose curve; as a rule, active = well fitted cell-killing curve with a large enough effect; inconclusive = small, poorly fitted or top-dose-only effect, or effect the other way; inactive = flat fitted curve, though single readings scatter.

The assay has as its system Tov112D. The assay can be described thus: Primary qHTS to identify gynecologic anti-cancer compounds using libraries of approved drugs and bioactive compounds (AID 1345084). Note: nearly all actives have a fitted effect of over 55% in size. The settings on record: Gynecologic cancer cell panel viability, ATPlite luminescence, 48 h; series mostly up to 57.5 µM. The essentials:
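Cells, 1,000 per well, plated 16 h, then exposed 48 h at 37 C to compounds. Viability by ATPlite luminescence after 15 min at room temperature.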
On to `CC(=O)c1c(C)cc2cccc(O)c2c1O[C@@H]1O[C@H](CO)[C@@H](O)[C@H](O)[C@H]1O`, for which the Potency result is “inactive”. On to `Oc1cccc(-c2c3nc(c(-c4cccc(O)c4)c4ccc([nH]4)c(-c4cccc(O)c4)c4nc(c(-c5cccc(O)c5)c5ccc2[nH]5)CC4)C=C3)c1`, for which the Potency result is “inactive”.

As to `Cc1[nH]c(/C=C2\C(=O)Nc3ccc(F)cc32)c(C)c1C(=O)NCCN1CCCC1`, the Potency entry was “inactive”. Then `CCn1nc(C2CCN(C(=O)CCO)CC2)nc1-c1cnc(N)c(-c2nnc(C(C)(C)C)o2)n1`, with “inactive”; and `C=C(C)C(=O)OC1CC(CO)CCC/C(CO)=C/C2OC(=O)C(=C)C21` (stereo unspecified), with “inactive”. For `CC(C)CCCCC(=O)N[C@@H](CO)C(=O)N[C@@H](CC(C)C)C(=O)[C@@]1(CO)CO1` the value was “inactive”.
